Measured values published in PubChem BioAssay AID686978 (National Center for Advancing Translational Sciences (NCATS), 2013).
Hit rate of the full screen: of about 420,000 compounds, about 64,000 (15%) were called active. Roughly 27% stayed inconclusive and do not appear here. The call rests on the fitted dose curve; in most records, active means well fitted inhibition curve with a large enough effect; inconclusive means small, poorly fitted or top-dose-only effect; inactive means flat fitted curve, though single readings scatter. The list is a sample of the results. A call without a number means that no potency is given here.

Assay: qHTS for Inhibitors of human tyrosyl-DNA phosphodiesterase 1 (TDP1): qHTS in cells in absence of CPT; further: nearly all actives have a fitted effect of over 55% in size
Settings: DT40 Tdp1-/- hTDP1 cells, no CPT, ATP luminescence, 48 h; activity change, negative = growth inhibition: at 46.2 µM (top of the series)
Method in brief: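 No-CPT arm: Tdp1-/-;hTDP1 DT40 cells (400/well) plus compounds, incubated ≥48 hr at 37 °C. Readout CellTiter-Glo luminescence.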
Potency means the concentration at half of the fitted maximal effect.

Compound | Potency
CC1CCCCN1Cc1c(O)ccc2c(=O)c(-c3cccc(Cl)c3)c(C(F)(F)F)oc12 (stereo unspecified) | inactive
CC(C)(CNC(=O)Cc1ccc(Cl)cc1Cl)N1CCOCC1 | inactive
COC(=O)Cc1csc(/N=C/c2c(O)n(-c3cccc(C(F)(F)F)c3)c(=O)c3ccccc23)n1 | 16.4 µM (active)
Cc1ccc(C(C)C)cc1OCCN1CCCC1 | inactive
CCOc1ccc(C(CC(=O)O)NC(=O)COc2ccccc2)cc1 (stereo unspecified) | inactive
CCOC(=O)c1ccccc1NC(=O)c1nn(-c2ccc(OC)c(Cl)c2)c(=O)c2c1c1ccccc1n2C | inactive
Cc1ccc(C(=O)NNC(=O)C(C)Oc2ccc3ccccc3c2)o1 (stereo unspecified) | inactive
Cn1cncc1COC(=O)c1ccc(Cl)cc1 | inactive
COc1cccc(NC(=O)Cn2c3ccc(F)cc3c3nc4n(c(=O)c32)CCS4)c1 | inactive
COc1ccc(S(=O)(=O)NCC(c2ccco2)N2CCOCC2)cc1 (stereo unspecified) | inactive
CCCCC[C@@H]1C=C(C(=O)OCC)[C@H](c2ccccc2)N1S(=O)(=O)c1ccc(C)cc1 | 10.3 µM (active)
COC(=O)c1sccc1NN1C(=O)c2ccccc2C1=O | inactive
Cc1ccc(S(=O)(=O)N2CCN=C2SCc2c(F)cccc2Cl)cc1 | 11.6 µM (active)
CCCOc1cccc(C(=O)NCCCNC(=O)c2cccnc2)c1 | inactive
COc1ccc(-c2cc(-c3ccccc3)nc3c2COc2ccc(Cl)cc2-3)cc1 | inactive
CCOC(=O)Cc1cccc(-c2cc(CCCCCCc3ccc(O[C@H]4O[C@H](COC(C)=O)[C@@H](OC(C)=O)[C@H](OC(C)=O)[C@@H]4OC(C)=O)c(-c4cccc(CC(=O)OCC)c4)c3)ccc2O[C@H]2O[C@H](COC(C)=O)[C@@H](OC(C)=O)[C@H](OC(C)=O)[C@@H]2OC(C)=O)c1 | inactive
C/C(=C\C(=O)c1ccccc1)Nc1cccc(O)c1 | inactive
Cc1cc(NC(=O)CC(C)C)cc(-c2nc3ncccc3o2)c1O | inactive
CCCCC(=O)Nc1ccccc1N1CCN(c2ccc(F)cc2)CC1 | 16.4 µM (active)
COC(=O)NNC(=O)C1CCC(C)CC1 (stereo unspecified) | inactive
COCCNc1cc(-c2c(C)noc2C)ncn1 | inactive
Cc1nnc(SCC(N)=O)n1CC1CCCO1 (stereo unspecified) | inactive
CC1CCCC(NC(=O)c2cc(-c3ccncc3)nc3ccccc23)C1C (stereo unspecified) | 23.1 µM (active)
Nc1nnn(CC(=O)N/N=C/c2ccc(O)cc2)n1 | inactive
Cc1ccc(NC(=O)CSc2nc(CSc3ccc(C)cc3)cc(=O)[nH]2)cc1 | inactive
CCc1c(-c2ccc(F)cc2)ncn1Cc1cccc(-c2ccccc2)c1 | 11.6 µM (active)

Compound | Potency
O=C(CN1CCOCC1)Nc1ccccc1 | inactive
C(=C\c1ccccc1)/CSc1nnc(-c2cccnc2)n1Cc1ccco1 | inactive
COc1cccc(NC(=O)C(C)Oc2ccccc2)c1 (stereo unspecified) | inactive
Nc1nc(SCC(=O)NN(c2ccccc2)c2ccccc2)n[nH]1 | inactive
FC(F)(F)c1nnc2c3ccccc3c(Cl)nn12 | 6.51 µM (active)
Cc1ccc2c(c1)N(CC(=O)N1CCC(O)CC1)C(=O)CO2 | inactive
NC(=O)COC(=O)c1ccc2c(c1)C(=O)N(Cc1ccco1)C2=O | inactive
COc1ccc(N2CC(C(=O)NCCN3C(=O)S/C(=C\c4cccnc4)C3=O)CC2=O)c(OC)c1 (stereo unspecified) | inactive
COc1ccc(-c2nc3c4ccccc4n(CC(=O)Nc4ccc(C(C)=O)cc4)c(=O)n3n2)cc1 | inactive
COc1ccc2oc(=O)c(C(=O)O)cc2c1 | inactive
COc1cc2c(C(=O)O)c(C)n(C)c2c2ccccc12 | inactive
Cn1c(=O)n(C)c(=O)n(CC(=O)N2CCCCC2)c1=O | inactive
COc1ccc(CCNc2ncnc3onc(-c4ccc(Cl)cc4)c23)c(OC)c1 | 14.6 µM (active)
CCCOc1ccc(Cc2c(O)nc(SC)[nH]c2=O)cc1C | inactive
Cc1onc(-c2c(F)cccc2Cl)c1C(=O)N(C)CC(=O)Nc1cccc(F)c1 | inactive
CCOC(=O)C1=C(C)NC(=O)N(C(C)=O)C1c1ccc(Cl)cc1 (stereo unspecified) | inactive
Cc1cc(NC(=O)COn2nnc3ccccc32)no1 | inactive
C=CCNC(=O)CC12CC3CC(C1)CC(CC(=O)NCC=C)(C3)C2 | inactive
CC(=O)OC(C(=O)NC1CCCCC1)c1ccccc1 (stereo unspecified) | inactive
COc1cccc(C(NC(C)=O)c2nc(-c3ccccc3OC)cs2)c1 (stereo unspecified) | inactive
COc1cc(SC#N)ccc1N=Cc1c(C)[nH]n(-c2ccc(C)cc2)c1=O | 3.66 µM (active)
COCCCNC(=O)Cc1ccc(-n2c(C)nc3cccnc32)cc1 | inactive
CCOC(=O)N1CCc2c(sc3c2c(=O)n(Cc2ccccc2)c(=O)n3CC(=O)Nc2cccc(C)c2)C1 | inactive
COc1ccccc1NC(=O)C(C)OC(=O)CC1CCCC1 (stereo unspecified) | inactive
O=C(O[C@@H]1[C@H](Cc2ccccc2)NS(=O)(=O)[C@H]2C[C@@H]3C=C[C@]12O3)c1ccccc1Br | 16.4 µM (active)
Cc1cc(C)cc(OCC(=O)Nc2cc(NC(=O)COc3cc(C)cc(C)c3)cc(C(=O)O)c2)c1 | inactive

Compound | Potency
O=S(=O)(c1ccccc1)N(CC(O)CN1CCCCC1)c1ccccc1 (stereo unspecified) | inactive
COc1ccc2nc(N3CCN(C(=O)c4ccc([N+](=O)[O-])o4)CC3)sc2c1 | 20.6 µM (active)
COc1cc(C(=O)OC(C)C(=O)NCC2CCCCC2)cc(NC(=O)c2ccco2)c1OC (stereo unspecified) | 20.6 µM (active)
CC1CCCN(C(=O)CN2C(=O)c3ccccc3S2(=O)=O)C1 (stereo unspecified) | inactive
O=C(CCS(=O)(=O)c1ccccc1)N(Cc1cccnc1)c1nc2c(F)cccc2s1 | 2.31 µM (active)
O=C1CCC[C@@H]2C[C@@]3(C[C@@H]4CCN1[C@H]24)Nc1ccccc1NC3=NCc1ccccc1 | inactive
Cc1ccc(C)c(NC(=O)c2ccc3nccnc3c2)c1 | inactive
Nc1ncnc2c1ncn2[C@@H]1O[C@H](C(=O)N2CCSC2)[C@@H](O)[C@H]1O | inactive
Cc1ccc(C)c(NC(=S)NNC(=O)c2csc(C)c2)c1 | 18.4 µM (active)
CC1(C)CC(O)C(CCC(O)c2ccccc2)C(C)(C)N1 (stereo unspecified) | inactive
FC(F)(F)c1cc(C(F)(F)F)c2ccc(N3CCN(c4ccccc4)CC3)nc2n1 | inactive
COc1cccc(-c2nn(C)c3sc(C(=O)N4CCN(c5ccccc5)CC4)cc23)c1 | 23.1 µM (active)
Cc1cc(C)c2nc(-c3cccnc3)cc(C(=O)Nc3ccc(S(=O)(=O)Nc4onc(C)c4C)cc3)c2c1 | inactive
C=CCn1c(SCC(=O)NC(=O)Cc2ccccc2)nc2ccccc2c1=O | inactive
Oc1[nH]c2ccccc2c1N=Nc1c(F)c(F)c(F)c(F)c1F | 13 µM (active)
CN(CC(=O)NCCc1ccccc1)S(=O)(=O)c1cnc[nH]1 | inactive
Cc1ccc(S(=O)(=O)N2C[C@H]3C(=O)C[C@@H](c4cccc5ccccc45)N(S(=O)(=O)c4ccc(C)cc4)[C@H]3C[C@H]2c2ccc(Cl)cc2)cc1 | inactive
COc1cc2[nH]c(=O)n(CCC(=O)NC3CCN(Cc4ccccc4)CC3)c(=O)c2cc1OC | inactive
Cc1n[nH]c(=O)n1-c1ccc(Oc2ccccc2)cc1 | inactive
Cc1ccc(NC(=O)Cn2nnc(C(=O)NCc3ccco3)c2N)c(C)c1 | inactive
CNc1cncc(-c2cccc(C(=O)N3CCOCC3)c2)n1 | inactive
CCNC(=O)CC1C(=O)N(c2ccc(OC)cc2)C(=O)N1CCOC (stereo unspecified) | inactive
CC(Oc1ccc(F)cc1F)C(=O)/C=C/N(C)C (stereo unspecified) | inactive
CC1CCN(C(=O)C2CCN(S(=O)(=O)N3CCC4(CC3)OCCO4)CC2)CC1 | inactive
Cc1cccc(C(=O)NNC(=O)CSc2nnc(C(C)C)n2C)c1 | inactive
COc1ccc2oc(C(=O)OCC(=O)N(CC(C)C)c3c(N)n(Cc4ccccc4)c(=O)[nH]c3=O)c(C)c2c1 | 16.4 µM (active)

Compound | Potency
Cn1nc(-c2ccccc2)c(CO)c1Sc1ccccc1 | inactive
O=C1/C(=C/c2coc3ccc(O)cc3c2=O)SC(=S)N1c1ccccc1 | 16.4 µM (active)
CN(CC(=O)NCc1ccncc1)S(=O)(=O)c1ccc(Br)cc1 | inactive
CCCCOc1ccc(C(=O)NCC(=O)OCC(=O)c2c(N)n(C)c(=O)n(C)c2=O)cc1 | inactive
C=CCOc1ccc(Cl)cc1CNCCCN1CCOCC1 | inactive
CN1C(=O)C(CC(N)=O)N(NC(=O)c2ccc(Cl)cc2)C1=S (stereo unspecified) | inactive
CC[C@H]1OC(=O)[C@H](C)[C@@H](O[C@H]2C[C@@](C)(OC)[C@@H](O)[C@H](C)O2)[C@H](C)[C@@H](O[C@@H]2O[C@H](C)C[C@H](N(C)C)[C@H]2O)[C@](C)(O)C[C@@H](C)[C@@H]2N[C@@H](COCCOC)O[C@H]([C@H]2C)[C@]1(C)O | inactive
CS(=O)(=O)N1CCc2cc(C(=O)Nc3ccccc3Br)ccc21 | inactive
COc1ccc(/C=N/Nc2cc(N3CCOCC3)nc(C)n2)c(OC)c1 | 20.6 µM (active)
COc1ccc(C(=O)Nc2ccc3c(c2)OCO3)cc1OC | inactive
CCC1Oc2ccccc2N(CC(=O)NCCCN2CCN(CC)CC2)C1=O (stereo unspecified) | inactive
CC(C)(C)c1ccc(C(=O)C[N+]2(C)CCCc3ccccc32)cc1 (stereo unspecified) | 1.58 µM (active)
CCC(C(=O)NCCC(C)C)N(Cc1ccccc1Cl)C(=O)c1snc(C(N)=O)c1N (stereo unspecified) | inactive
Cc1ccc(S(=O)(=O)c2ccc(Cl)cc2)cc1S(=O)(=O)NC(C(=O)O)C(C)C (stereo unspecified) | inactive
C=CCOC(=O)C1=C(C)OC(N)=C(C#N)C1c1ccc(F)cc1 (stereo unspecified) | 29.1 µM (active)
Cc1cccc(N2C(=O)SC(N(CC(=O)O)c3cccc(C)c3)C2=O)c1 (stereo unspecified) | inactive
Nc1nc(Sc2ncccc2[N+](=O)[O-])n[nH]1 | inactive
CCCOc1ccc(-c2cccc(NS(=O)(=O)c3ccccc3)c2)nn1 | 23.1 µM (active)
COc1ccc(OC)c(C(=O)c2ccc(Cl)cc2)c1 | inactive
COc1cc(/C=C/C(=O)OCC(=O)NC(=O)NCc2ccccc2)ccc1OCC#N | inactive
CCCc1nc(-c2cc3cc(C)ccc3[nH]c2=O)no1 | inactive
COC(=O)CCNc1ccc2c(c1)OCCO2 | inactive
COc1cc(OC)cc(C(=O)NCC(=O)N2CCCCCCC2)c1 | inactive
